# Hits are enriched below; roughly 4.2% of the tested compounds scored in any of these assays.
# Mito fusion act = qHTS Assay for Small Molecule Inhibitors of Mitochondrial Division or Activators of Mitochondrial Fusion. 0.23% of 320,000 active. AID 485298, 2010. S. cerevisiae fusion-defective mutant growth rescue, CellTiterGlo 48 h. Potency, µM (top dose mostly 46.1 µM), for inactives: top-dose growth rescue (activation), usual class: activators; also: % of control where 0% means no effect; nearly all actives have a fitted effect of over 45% in size
#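 Luminescent cell viability in 1536-well qHTS format served as the measure of rescued growth in ts fusion-mutant S. cerevisiae cultured on non-fermentable YPEG for 48 hours at 37C.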
# AT treatment = qHTS Assay for Identifying a Potential Treatment of Ataxia-Telangiectasia; F2112 A-T fibroblasts, KAP-1 phosphorylation AlphaLISA; neocarzinostatin DNA damage 30 min before lysis; Potency, µM (doses to about 57.5 µM), without a hit: at the top dose activation, hits mostly activators; 0.19% of 320,000 active; AID 485349, 2010; also: % of control where 0% means no effect; nearly all actives have a fitted effect of over 45% in size
#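 hTERT-immortalized A-T patient fibroblasts (F2112), 500 cells/well in OPTI-MEM, 1% FBS, got compounds for 60 min, then NCS for 30 min at 37C. Lysates were then assayed for phospho-KAP-1 by AlphaLISA (anti-pKAP1 donor, anti-KAP1 acceptor beads), 6 hr at 25C.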
# a7 integrin act = qHTS for Activators of Integrin-Mediated Alleviation for Muscular Dystrophy | alpha7betagal myoblasts, beta-gal FDG fluorescence, 48 h | Potency, µM (doses to about 38.3 µM), without a hit: at the top dose activation, actives largely listed as activators | 0.064% of 350,000 active;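 also: 100% = response of the positive control SU9516; nearly all actives have a fitted effect of over 60% in size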
#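 Alpha7betagal+/- myoblasts (passage 13) were plated 16-24 hr, then exposed to compounds (1:260 dilution of DMSO stock) for 48 hours at 37C. After MPER lysis, β-galactosidase reporter activity was read as FDG fluorescence (ex 480/em 540) after 30 minutes.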
# SW480 rerep = A quantitative high throughput screen for small molecules that induce DNA re-replication in SW480 colon adenocarcinoma cells | SW480 DNA re-replication, Hoechst DNA content imaging, 48 h | Potency, µM (doses to about 46.1 µM), without a hit: at the highest dose re-replication activation, most hits filed as activators | 1.8% of 340,000 active; also: % of control where 0% means no effect; nearly all actives have a fitted effect of over 55% in size
#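 Readout is total intensity of Hoechst-stained nuclei, excited at 405 nm and collected at 500-530 nm. Compound treatment lasted 48 hr at 37 C in 5% CO2 before staining.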
# MCF10A rereplic = A quantitative high throughput screen for small molecules that induce DNA re-replication in MCF 10a normal breast cells | MCF 10A DNA re-replication, Hoechst nuclear intensity, 48 h | Potency, µM (series often up to 46.1 µM), without a hit: at the top dose activity, positive = re-replication, most hits filed as activators | 2.9% of 350,000 active; also: % of control where 0% means no effect; nearly all actives have a fitted effect of over 50% in size
# Active calls of the source: *; ? = inconclusive; . = no result given; ! = not confirmed by another sample; [ ] = remark or other dose. Calls follow the shape of the dose curve; as a rule, active = well fitted activation curve with a large enough effect; inconclusive = small, poorly fitted or top-dose-only effect; inactive = no such curve, though single readings can be large or run the other way. Potency is read from the fitted curve at half-maximal effect.
SMILES,Mito fusion act,AT treatment,a7 integrin act,SW480 rerep,MCF10A rereplic
COc1ccc(/C=N/n2c(=O)[nH]c3c([nH]c4ccc(C)cc43)c2=O)cc1CN1CCOCC1,-2%,-1%,-7%,-7%,4%
COC(C[C@@H](O)C[C@@H](O)[C@@H](C)OCc1ccccc1)OC,.,.,0%,0%,1%
COc1ccc(-c2ccc(CN3C(C(C)C)C(=O)N(Cc4cn(Cc5ccco5)nn4)CCS3(=O)=O)cc2)cc1OC (stereo not drawn),.,.,-1%,.,.
O=C1CN(C(=O)Cn2ncc(Cl)c(Cl)c2=O)c2ccccc2N1,2%,-2%,-71%,14%,1.8µM*
COCCn1c(=NC(=O)c2cc(-c3cccs3)nc3ccccc23)sc2cc(S(N)(=O)=O)ccc21,0%,8%,?,21%,?
FC(F)(F)c1nnc(-c2ccccc2)nc1Sc1ccc(Cl)cc1,10%,7%,6%,?,5.8µM*
COc1ccc(S(=O)(=O)N2CCCCC2)cc1NC(=O)CN(Cc1ccco1)Cc1ccco1,11%,11%,-33%,-6%,21µM*
CCOC(=O)c1ccc2ncc(C(=O)OCC)c(NCCN3CCOCC3)c2c1,2%,-3%,14%,-16%,5%
Cc1ccccc1/C=C\c1nc2ccccc2c(=O)[nH]1,7%,-3%,-59%,?,?
COC1=CC(=O)CC(C)C12Oc1c(Cl)c(OC)cc(OC)c1C2=O (stereo not drawn),1%,10%,.,23µM*!,?
O=[N+]([O-])c1ccc(C=Nc2cccc3ccccc23)s1,-5%,13%,-62%,6.5µM*,21µM*
C/C(=N\NC(=O)c1ccccc1O)C1CC1,-2%,-6%,-40%,16µM*,2%
COc1ccc(Nc2ccc(S(=O)(=O)N3CCCCCC3)cc2[N+](=O)[O-])cc1,-4%,-2%,0%,-145%,-5%
Cc1ccccc1OCC(=O)N/N=C/c1ccc2c(c1)OCCO2,-8%,2%,23%,?,12µM*
Cc1ccnc(Nc2nc(-c3sc(C)nc3C)cs2)c1,.,.,-45%,?,23µM*
COc1ccc(CNCC(=O)Nc2ccccc2-n2cccc2)cc1,4%[9.22 µM],-4%,-35%,21µM*,?
O=[N+]([O-])c1ccc(CSc2nc3ccccc3o2)cc1,-1%,15%,-23%,5%,1%
O=C(Nc1ccc(N2CCCCC2)cc1)c1cc([N+](=O)[O-])cc([N+](=O)[O-])c1,1%,1%,-5%,-1%,1%
Cc1ccccc1OCC(=O)OCC(=O)NCCc1ccccc1,0%,0%,1%,-10%,-5%
O=C1C=C(N2CCCCC2)c2ccccc2C1=O,.,.,-43%,3.3µM*,?
COc1ccc(OC)c(S(=O)(=O)N2CCC(C(=O)Nc3ccc(C)c(C)c3)CC2)c1,-2%,1%,-15%,6%,8%
O=C(COC(=O)c1ccc(Cl)cc1)NCC1CCCCC1,.,-17%,9%,-5%,1%
COc1ccc(/C=N/NC(=O)c2[nH]c3ccc(C)cc3c2-c2ccccc2)c(C(=O)O)c1OC,-8%,-5%,-4%,?,5.8µM*
O=C(Nc1ccc(S(=O)(=O)Nc2ncccn2)cc1)c1ccc(F)c(S(=O)(=O)N2CCOCC2)c1,-5%,28µM*,3%,-16%,1%
CC1(C)CC(=O)N(Cc2ccccc2)C(=O)C1,?,1%,13%,9.2µM*,0%
SMILES,Mito fusion act,AT treatment,a7 integrin act,SW480 rerep,MCF10A rereplic
Clc1ccc(-n2ncc3c(N4CCCCCC4)ncnc32)cc1,-2%,6%,17%,-2%,4%
COc1cccc(OCc2cc(C(=O)N3CCN(c4ccccc4OC)CC3)no2)c1,8%,3%,0%,3%,15%
COc1cccc(C(=O)N(Cc2nc(-c3ccc(C)cc3)no2)C(C)C)c1,11%,2%,23%,14%,5%
C=CCN1C(=O)/C(=C/C(=O)OC)S/C1=N\NC(=O)c1ccccc1,-12%,10µM*,-16%,?,?
CC1CCN(C(=O)CCC(=O)Nc2ccc([N+](=O)[O-])cc2)CC1,.,.,1%,.,.
CCn1nc(NC(=O)c2ccccc2)c2cc3cccc(C)c3nc21,4%,22µM*,5%,12µM*,6.5µM*
O=C(N/N=C/c1cccs1)c1cc(C2CC2)nc2ccccc12,-3%,1%,16%,18µM*,8.2µM*
CCCn1c(NC(=O)C2CCN(S(=O)(=O)c3cccs3)CC2)nc2ccccc21,5%,-17%,-48%,13%,?
O=C(Cc1cccc(NC(=O)C2CCCN(C(=O)C3CCC3)C2)c1)Nc1ccc(C(=O)N2CCCCC2)cc1 (stereo not drawn),.,.,11%,3%,-22%
COc1ccc(S(=O)(=O)N2CCCCC2)cc1NC(=O)CNc1ccccc1C(C)=O,9%,-6%,-1%,0%,?
CCN1C/C(=C/c2cccc([N+](=O)[O-])c2)C(=O)/C(=C/c2cccc([N+](=O)[O-])c2)C1,16%,22%,-66%,3.7µM*,0.82µM*
CC1(c2nnc(-c3ccccc3)o2)CC(c2cccc(Cl)c2)=NO1 (stereo not drawn),3.2µM*,-3%,-17%,0%,?
CC1SCC(=O)N(CC(=O)NCCc2ccccc2)C1=O (stereo not drawn),-1%,-2%,2%,-4%,-1%
CC(C)(C)S(=O)(=O)N1C[C@@H]2CC/C=C\C/C(c3ccccc3)=C\2[C@H]1CCO,.,.,-4%,-4%,-24%
Cn1c(=N)c(S(=O)(=O)c2ccccc2)cc2c(=O)n3ccccc3nc21,-2%,-1%,-11%,?,18µM*
O=C(COc1ccc(Br)cc1)N(Cc1nnc(-c2ccccc2Cl)o1)C1CC1,.,.,-1%,.,.
COc1cc2nc(CN3CCN(S(=O)(=O)c4ccc(Cl)cc4)CC3)[nH]c(=O)c2cc1OC,-1%,-3%,7%,3%,9%
COc1ccc(OC)c(NC(=O)c2cnc(Nc3ccccc3OC)c3ccccc23)c1,?,11%,-22%,3.3µM*,24%
CN(C)CCN(Cc1ccco1)C(=O)c1cc2c(Cl)nc3ccccc3c2s1,0%,-3%,-49%,?,?
Nc1nc2ccc(OC(F)(F)F)cc2s1,3.3µM*!,-2%,.,-19%,9%
COc1ccc2c3c(c(=O)oc2c1)C1O[C@](CCCCN2C(=O)c4ccccc4C2=O)(Cc2cc(OC)c(OC)cc21)O3,-2%[9.22 µM],-3%[11.5 µM],.,.,.

# Bioassay records from PubChem BioAssay.
